Results published in ChEMBL document CHEMBL1961873, “Compounds: GSK PKIS; Assays: Nanosyn kinase panel” (2012).

What was measured:
[1] = biological target: Mast/stem cell growth factor receptor Kit (Homo sapiens) (UniProt P10721); details: at 1 µM
[2] = system: Mast/stem cell growth factor receptor Kit (Homo sapiens), P10721 [D816V]; details: at 0.1 µM
[3] = system: Mast/stem cell growth factor receptor Kit (Homo sapiens), P10721 [D816V]; details: at 1 µM
[4] = system: Mast/stem cell growth factor receptor Kit (Homo sapiens), P10721 [T670I]; details: at 0.1 µM
Mast/stem cell growth factor receptor Kit (Homo sapiens), P10721 [T670I], sequence (P10721 whole entry T670I): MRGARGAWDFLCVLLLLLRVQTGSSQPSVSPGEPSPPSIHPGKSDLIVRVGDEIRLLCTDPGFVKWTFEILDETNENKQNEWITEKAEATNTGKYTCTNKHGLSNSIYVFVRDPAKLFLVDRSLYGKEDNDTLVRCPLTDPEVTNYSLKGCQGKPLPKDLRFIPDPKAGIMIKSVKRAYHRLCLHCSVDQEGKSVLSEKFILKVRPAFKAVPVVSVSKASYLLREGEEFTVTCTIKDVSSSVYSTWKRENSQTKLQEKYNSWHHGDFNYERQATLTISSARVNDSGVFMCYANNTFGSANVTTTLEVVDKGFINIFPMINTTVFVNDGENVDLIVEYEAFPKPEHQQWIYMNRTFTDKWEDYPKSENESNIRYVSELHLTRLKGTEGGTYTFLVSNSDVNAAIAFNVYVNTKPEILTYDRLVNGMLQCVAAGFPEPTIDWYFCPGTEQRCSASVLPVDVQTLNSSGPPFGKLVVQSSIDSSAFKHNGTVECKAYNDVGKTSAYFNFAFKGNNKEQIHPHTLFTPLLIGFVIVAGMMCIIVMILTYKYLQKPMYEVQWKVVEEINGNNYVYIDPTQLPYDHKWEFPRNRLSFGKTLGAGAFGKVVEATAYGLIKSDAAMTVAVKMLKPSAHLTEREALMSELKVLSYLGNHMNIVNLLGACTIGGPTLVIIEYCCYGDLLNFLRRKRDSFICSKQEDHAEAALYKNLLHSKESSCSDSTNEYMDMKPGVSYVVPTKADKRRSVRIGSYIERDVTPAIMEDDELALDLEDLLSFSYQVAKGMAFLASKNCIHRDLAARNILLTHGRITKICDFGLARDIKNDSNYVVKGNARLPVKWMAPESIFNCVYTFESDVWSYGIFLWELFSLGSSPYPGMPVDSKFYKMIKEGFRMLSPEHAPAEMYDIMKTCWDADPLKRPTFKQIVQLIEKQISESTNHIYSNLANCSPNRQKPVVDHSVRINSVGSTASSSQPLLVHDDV

[5] = system: Mast/stem cell growth factor receptor Kit (Homo sapiens), P10721 [T670I]; details: at 1 µM
[6] = system: Mast/stem cell growth factor receptor Kit (Homo sapiens), P10721 [V560G]; details: at 0.1 µM
Mast/stem cell growth factor receptor Kit (Homo sapiens), P10721 [V560G], sequence (P10721 whole entry V560G): as the sequence (P10721 whole entry T670I) above, with V560G, I670T counted along it

[7] = system: Mast/stem cell growth factor receptor Kit (Homo sapiens), P10721 [V560G]; details: at 1 µM
[8] = biological target: Tyrosine-protein kinase Lck (Homo sapiens) (UniProt P06239); details: at 0.1 µM
Tyrosine-protein kinase Lck (Homo sapiens), sequence (P06239 2-509 limits assumed): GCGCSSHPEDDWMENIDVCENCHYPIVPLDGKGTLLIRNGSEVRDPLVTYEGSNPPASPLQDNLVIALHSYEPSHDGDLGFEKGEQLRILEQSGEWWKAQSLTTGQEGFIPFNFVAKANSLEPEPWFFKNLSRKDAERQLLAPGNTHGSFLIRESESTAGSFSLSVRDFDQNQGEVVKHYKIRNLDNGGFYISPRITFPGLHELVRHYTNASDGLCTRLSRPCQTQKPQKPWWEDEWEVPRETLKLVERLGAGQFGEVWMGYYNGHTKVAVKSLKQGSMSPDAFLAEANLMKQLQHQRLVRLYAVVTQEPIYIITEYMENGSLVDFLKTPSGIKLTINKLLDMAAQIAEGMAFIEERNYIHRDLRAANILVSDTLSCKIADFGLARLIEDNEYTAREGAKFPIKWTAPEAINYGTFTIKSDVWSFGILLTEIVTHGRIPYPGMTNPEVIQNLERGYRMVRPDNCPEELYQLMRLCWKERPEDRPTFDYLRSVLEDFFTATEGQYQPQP

[9] = biological target: Tyrosine-protein kinase Lck (Homo sapiens) (UniProt P06239); details: at 1 µM
[10] = biological target: Leukocyte tyrosine kinase receptor (Homo sapiens) (UniProt P29376); details: at 0.1 µM
Leukocyte tyrosine kinase receptor (Homo sapiens), sequence (P29376 whole entry): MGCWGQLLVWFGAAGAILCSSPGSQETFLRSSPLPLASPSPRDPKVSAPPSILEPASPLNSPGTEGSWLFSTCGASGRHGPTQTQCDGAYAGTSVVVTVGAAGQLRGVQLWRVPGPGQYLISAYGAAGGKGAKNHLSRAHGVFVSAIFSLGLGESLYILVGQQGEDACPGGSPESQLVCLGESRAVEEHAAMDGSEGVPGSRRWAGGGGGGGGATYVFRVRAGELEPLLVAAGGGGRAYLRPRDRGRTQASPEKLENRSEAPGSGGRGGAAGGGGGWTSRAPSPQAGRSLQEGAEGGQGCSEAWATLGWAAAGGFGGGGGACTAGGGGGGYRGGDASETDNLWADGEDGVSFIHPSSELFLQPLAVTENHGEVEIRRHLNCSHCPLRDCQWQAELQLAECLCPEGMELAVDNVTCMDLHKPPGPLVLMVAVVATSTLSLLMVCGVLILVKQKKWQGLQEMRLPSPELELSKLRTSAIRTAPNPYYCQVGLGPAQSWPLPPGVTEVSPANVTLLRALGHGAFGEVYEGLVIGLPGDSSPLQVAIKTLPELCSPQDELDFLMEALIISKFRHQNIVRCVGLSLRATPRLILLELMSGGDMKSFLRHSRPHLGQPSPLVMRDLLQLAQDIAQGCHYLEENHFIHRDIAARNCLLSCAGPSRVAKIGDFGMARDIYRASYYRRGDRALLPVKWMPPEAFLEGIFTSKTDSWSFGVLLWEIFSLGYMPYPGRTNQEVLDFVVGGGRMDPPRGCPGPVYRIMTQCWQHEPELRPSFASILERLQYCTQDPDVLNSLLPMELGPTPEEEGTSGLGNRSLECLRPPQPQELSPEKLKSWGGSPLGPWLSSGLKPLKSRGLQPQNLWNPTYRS

[11] = biological target: Leukocyte tyrosine kinase receptor (Homo sapiens) (UniProt P29376); details: at 1 µM
[12] = biological target: Tyrosine-protein kinase Lyn (Homo sapiens) (UniProt P07948); details: at 0.1 µM
Tyrosine-protein kinase Lyn (Homo sapiens), sequence (P07948 2-512 limits assumed): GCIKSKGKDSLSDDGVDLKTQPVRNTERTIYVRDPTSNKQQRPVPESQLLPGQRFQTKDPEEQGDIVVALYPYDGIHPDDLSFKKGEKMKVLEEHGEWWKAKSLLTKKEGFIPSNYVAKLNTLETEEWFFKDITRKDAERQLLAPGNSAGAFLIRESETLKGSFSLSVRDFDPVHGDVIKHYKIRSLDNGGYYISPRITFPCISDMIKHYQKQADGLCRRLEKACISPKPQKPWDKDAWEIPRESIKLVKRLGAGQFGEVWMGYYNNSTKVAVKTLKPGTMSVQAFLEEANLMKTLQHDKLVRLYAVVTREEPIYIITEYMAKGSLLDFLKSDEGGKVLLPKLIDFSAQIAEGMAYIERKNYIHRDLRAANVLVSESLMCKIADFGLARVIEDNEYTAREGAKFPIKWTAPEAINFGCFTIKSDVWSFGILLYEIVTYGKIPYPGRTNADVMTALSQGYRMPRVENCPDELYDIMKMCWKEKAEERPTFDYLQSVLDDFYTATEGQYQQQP

[13] = biological target: Tyrosine-protein kinase Lyn (Homo sapiens) (UniProt P07948); details: at 1 µM
[14] = biological target: Tyrosine-protein kinase Lyn (Homo sapiens) (UniProt P07948); details: at 0.1 µM; remark: listed apart in the source
[15] = biological target: Tyrosine-protein kinase Lyn (Homo sapiens) (UniProt P07948); details: at 1 µM; remark: listed apart in the source
[16] = biological target: T1, Tyrosine-protein kinase Mer (Homo sapiens) (UniProt Q12866); details: at 0.1 µM
T1 sequence (whole entry): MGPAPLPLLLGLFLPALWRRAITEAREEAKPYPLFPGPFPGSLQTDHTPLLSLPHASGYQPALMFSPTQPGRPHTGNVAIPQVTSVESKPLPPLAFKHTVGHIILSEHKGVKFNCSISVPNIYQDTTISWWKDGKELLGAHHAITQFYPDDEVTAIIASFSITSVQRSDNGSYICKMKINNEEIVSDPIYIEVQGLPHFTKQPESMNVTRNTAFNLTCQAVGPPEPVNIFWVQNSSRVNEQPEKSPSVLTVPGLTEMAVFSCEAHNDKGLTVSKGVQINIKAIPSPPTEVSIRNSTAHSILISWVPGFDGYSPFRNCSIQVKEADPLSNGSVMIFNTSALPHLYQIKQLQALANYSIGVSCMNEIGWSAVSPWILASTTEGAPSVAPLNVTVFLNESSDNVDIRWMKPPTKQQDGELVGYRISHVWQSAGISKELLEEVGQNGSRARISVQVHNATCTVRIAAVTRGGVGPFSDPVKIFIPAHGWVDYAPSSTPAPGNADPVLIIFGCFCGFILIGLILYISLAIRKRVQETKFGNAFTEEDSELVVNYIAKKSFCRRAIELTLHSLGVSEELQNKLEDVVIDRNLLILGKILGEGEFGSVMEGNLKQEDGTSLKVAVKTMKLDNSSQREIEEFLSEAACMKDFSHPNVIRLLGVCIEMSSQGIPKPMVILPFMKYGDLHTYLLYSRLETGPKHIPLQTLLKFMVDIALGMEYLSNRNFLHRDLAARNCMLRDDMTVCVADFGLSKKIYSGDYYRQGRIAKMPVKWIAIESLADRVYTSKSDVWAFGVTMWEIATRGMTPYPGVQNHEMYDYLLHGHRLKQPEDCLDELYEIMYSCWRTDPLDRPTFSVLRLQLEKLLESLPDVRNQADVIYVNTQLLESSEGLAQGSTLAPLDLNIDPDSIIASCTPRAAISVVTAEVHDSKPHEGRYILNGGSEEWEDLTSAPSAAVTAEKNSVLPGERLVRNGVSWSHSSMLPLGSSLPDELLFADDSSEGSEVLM

[17] = biological target: T1, Tyrosine-protein kinase Mer (Homo sapiens); details: at 1 µM
[18] = biological target: Hepatocyte growth factor receptor (Homo sapiens) (UniProt P08581); details: at 0.1 µM
Hepatocyte growth factor receptor (Homo sapiens), sequence (P08581 whole entry): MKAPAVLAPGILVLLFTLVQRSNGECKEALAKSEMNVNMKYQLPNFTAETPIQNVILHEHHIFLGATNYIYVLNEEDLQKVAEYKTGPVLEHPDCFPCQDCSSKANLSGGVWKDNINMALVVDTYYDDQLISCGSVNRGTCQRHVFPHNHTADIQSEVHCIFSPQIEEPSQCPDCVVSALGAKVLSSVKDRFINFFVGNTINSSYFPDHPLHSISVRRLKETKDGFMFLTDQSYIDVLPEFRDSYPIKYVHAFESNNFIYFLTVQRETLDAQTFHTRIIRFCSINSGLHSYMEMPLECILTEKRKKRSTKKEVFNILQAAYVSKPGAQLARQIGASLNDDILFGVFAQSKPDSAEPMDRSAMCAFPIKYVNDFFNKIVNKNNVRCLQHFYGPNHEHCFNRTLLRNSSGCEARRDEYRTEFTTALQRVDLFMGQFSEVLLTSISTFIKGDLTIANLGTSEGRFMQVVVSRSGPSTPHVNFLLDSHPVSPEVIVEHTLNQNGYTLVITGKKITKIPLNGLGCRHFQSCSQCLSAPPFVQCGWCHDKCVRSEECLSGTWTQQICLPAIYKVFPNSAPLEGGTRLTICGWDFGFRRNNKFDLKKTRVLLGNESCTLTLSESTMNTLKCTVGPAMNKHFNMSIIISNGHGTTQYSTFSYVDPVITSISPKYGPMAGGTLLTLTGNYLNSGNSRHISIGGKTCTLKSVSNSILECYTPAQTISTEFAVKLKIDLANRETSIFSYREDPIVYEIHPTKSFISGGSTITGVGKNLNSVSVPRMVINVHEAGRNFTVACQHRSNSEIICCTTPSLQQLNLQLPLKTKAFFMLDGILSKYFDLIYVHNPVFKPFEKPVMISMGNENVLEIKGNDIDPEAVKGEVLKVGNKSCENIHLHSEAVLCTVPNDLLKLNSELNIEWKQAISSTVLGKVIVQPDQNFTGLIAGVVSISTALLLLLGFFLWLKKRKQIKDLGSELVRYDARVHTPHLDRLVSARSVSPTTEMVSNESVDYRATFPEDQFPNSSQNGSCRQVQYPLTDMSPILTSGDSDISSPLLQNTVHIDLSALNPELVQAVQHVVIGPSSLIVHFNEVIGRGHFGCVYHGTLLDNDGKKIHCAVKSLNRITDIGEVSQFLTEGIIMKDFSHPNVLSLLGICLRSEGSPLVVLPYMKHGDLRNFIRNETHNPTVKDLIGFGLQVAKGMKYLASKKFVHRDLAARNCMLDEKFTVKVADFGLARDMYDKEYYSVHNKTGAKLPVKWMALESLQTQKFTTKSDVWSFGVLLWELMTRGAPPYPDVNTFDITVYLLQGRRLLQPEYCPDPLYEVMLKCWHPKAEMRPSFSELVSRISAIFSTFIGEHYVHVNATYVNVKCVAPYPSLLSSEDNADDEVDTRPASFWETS

[19] = biological target: Hepatocyte growth factor receptor (Homo sapiens) (UniProt P08581); details: at 1 µM
[20] = biological target: T2, Muscle, skeletal receptor tyrosine-protein kinase (Homo sapiens) (UniProt O15146); details: at 0.1 µM;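 note: values are mean inhibition of MuSK from the GSK PKIS kinase screening panel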
T2 sequence (whole entry): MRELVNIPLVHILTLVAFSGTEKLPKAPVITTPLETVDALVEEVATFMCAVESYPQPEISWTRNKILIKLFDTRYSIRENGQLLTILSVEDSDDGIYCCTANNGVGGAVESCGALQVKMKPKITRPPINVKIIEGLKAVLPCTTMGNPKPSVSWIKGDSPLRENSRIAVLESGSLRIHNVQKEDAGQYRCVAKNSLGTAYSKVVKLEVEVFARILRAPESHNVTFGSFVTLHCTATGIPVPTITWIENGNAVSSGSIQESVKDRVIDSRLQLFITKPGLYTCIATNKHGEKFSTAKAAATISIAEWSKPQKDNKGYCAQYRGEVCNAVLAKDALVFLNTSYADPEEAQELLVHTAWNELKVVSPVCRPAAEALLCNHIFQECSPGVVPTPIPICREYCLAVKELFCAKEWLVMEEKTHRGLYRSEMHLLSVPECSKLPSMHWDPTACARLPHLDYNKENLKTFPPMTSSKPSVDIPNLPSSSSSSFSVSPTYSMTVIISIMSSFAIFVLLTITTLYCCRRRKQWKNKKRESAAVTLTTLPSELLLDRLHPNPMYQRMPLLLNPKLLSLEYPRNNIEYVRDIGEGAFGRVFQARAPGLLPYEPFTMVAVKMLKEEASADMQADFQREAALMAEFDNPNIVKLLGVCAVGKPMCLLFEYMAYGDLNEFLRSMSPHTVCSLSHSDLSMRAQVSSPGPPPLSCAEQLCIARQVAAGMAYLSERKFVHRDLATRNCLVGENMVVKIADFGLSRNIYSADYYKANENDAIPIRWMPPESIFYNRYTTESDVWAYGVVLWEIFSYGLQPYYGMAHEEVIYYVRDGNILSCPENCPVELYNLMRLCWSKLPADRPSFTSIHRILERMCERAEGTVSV

Mast/stem cell growth factor receptor Kit (Homo sapiens), P10721 [D816V], sequence (P10721 whole entry D816V): as the sequence (P10721 whole entry T670I) above, with I670T, D816V counted along it
Mast/stem cell growth factor receptor Kit (Homo sapiens), sequence (P10721 whole entry): as the sequence (P10721 whole entry T670I) above, with I670T counted along it

Row | Structure (SMILES) | inhibition [1] | inhibition [2] | inhibition [3] | inhibition [4] | inhibition [5] | inhibition [6] | inhibition [7] | inhibition [8] | inhibition [9] | inhibition [10] | inhibition [11] | inhibition [12] | inhibition [13] | inhibition [14] | inhibition [15] | inhibition [16] | inhibition [17] | inhibition [18] | inhibition [19] | inhibition [20]
1 | O=C1NC(=O)C(c2ccc(Cl)cc2)=C1Nc1ccc(Cl)c(C(=O)O)c1 | -0.38% | -3.8% | -3.02% | -0.88% | -1.49% | 2.75% | 8.56% | -0.44% | 0.35% | -1.15% | -0.2% | 0.02% | -0.5% | -2.02% | -0.81% | 1.27% | 0.08% | -1.14% | -0.38% | -1.83%
2 | CCCN1CCC(Oc2cc(Nc3nc(Nc4cccc(F)c4C(N)=O)c4cc[nH]c4n3)c(OC)cc2Cl)CC1 | 2.77% | -2.42% | -0.61% | -1.82% | 3.06% | 5.14% | 6.37% | -0.28% | 4.94% | 16.4% | 68.8% | 0% | 2.61% | -0.77% | 1.89% | 0.64% | 2.77% | -1.41% | -2.15% | 3.31%
3 | CS(=O)(=O)CCNCc1nc(-c2ccc3ncnc(Nc4ccc(F)c(Cl)c4)c3c2)cs1 | 5.11% | 3.12% | 2.42% | 1.78% | 2.83% | 10.4% | 10.7% | 3.91% | 20% | 2.39% | 1.99% | 4.29% | 27.3% | 3.57% | 19.4% | 0.48% | 4.95% | 3.54% | 9.65% | 1.59%
4 | COc1cc2ncn(-c3cc(OCc4ccccc4Cl)c(C(N)=O)s3)c2cc1OC | 15.6% | 0.27% | -0.43% | 2.57% | 8.11% | 2.29% | 3.13% | 2.94% | 19% | 1.19% | 4.03% | 3.15% | 25.6% | 2.45% | 21.1% | 1.26% | 8.5% | -0.6% | 19.7% | 4.75%
5 | CS(=O)(=O)CCNCc1ccc(-c2ccc3ncnc(Nc4ccc(OCc5cccc(F)c5)c(C(F)(F)F)c4)c3c2)o1 | 4.6% | 5.18% | 2.67% | 4.9% | 4.53% | -3.52% | -0.7% | 1.82% | 3.95% | 3.59% | 3.49% | 6.53% | 6.94% | 3.88% | 4.94% | 1.14% | 0.83% | 7.18% | 3.55% | 3.27%
6 | CC(=O)Nc1cccc(C#Cc2cncnc2Nc2ccc(OCc3cccc(F)c3)c(Cl)c2)n1 | 2.11% | -0.94% | 3.5% | -1.12% | 0.59% | 2.08% | 4.22% | 1.9% | 1.84% | -0.61% | 1.48% | 0.69% | 4.88% | 0.67% | 3.79% | -0.16% | 0.67% | -2.7% | 2.91% | 2.44%
7 | O=C1NC(=O)C(N2CCc3ccccc32)=C1c1ccc(Cl)cc1 | 12% | 2.68% | 2.43% | 3.14% | 3.85% | 7% | 3.94% | 1.6% | 4.29% | 2.8% | 1.64% | 6.82% | 6.94% | 5.14% | 4.26% | 4.06% | 6.47% | -1.68% | 7.33% | 2.09%
